High-throughput results as filed in PubChem BioAssay.
Shown are actives, neighbours in structure and some others; about 5.5% of the full set was active somewhere.
Gal4-VP16 FLuc: Gal4-VP16 reporter inhibition counter-screen | Drosophila S2 Gal4-VP16 UAS-luciferase, luminescence, 20 h | Potency, µM (titrated, usually from 53.6 µM), usual class: inhibitors | actives 3.5% (n = 310,000);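 note: Gal4-VP16 expression switched on by copper sulfate through the metallothionein promoter; nearly all actives have a fitted effect of over 50% in size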
RORgamma inh: ROR gamma (mouse) transcription inhibition. Drosophila S2 Gal4-RORgamma UAS-luciferase reporter, 20 h. Potency, µM (top dose mostly 53.6 µM), actives largely listed as inhibitors. actives 5.4% (n = 310,000). AID 2551; note: nearly all actives have a fitted effect of over 60% in size
Target sequence (P51450 whole entry, looked up, the tested form may be a part): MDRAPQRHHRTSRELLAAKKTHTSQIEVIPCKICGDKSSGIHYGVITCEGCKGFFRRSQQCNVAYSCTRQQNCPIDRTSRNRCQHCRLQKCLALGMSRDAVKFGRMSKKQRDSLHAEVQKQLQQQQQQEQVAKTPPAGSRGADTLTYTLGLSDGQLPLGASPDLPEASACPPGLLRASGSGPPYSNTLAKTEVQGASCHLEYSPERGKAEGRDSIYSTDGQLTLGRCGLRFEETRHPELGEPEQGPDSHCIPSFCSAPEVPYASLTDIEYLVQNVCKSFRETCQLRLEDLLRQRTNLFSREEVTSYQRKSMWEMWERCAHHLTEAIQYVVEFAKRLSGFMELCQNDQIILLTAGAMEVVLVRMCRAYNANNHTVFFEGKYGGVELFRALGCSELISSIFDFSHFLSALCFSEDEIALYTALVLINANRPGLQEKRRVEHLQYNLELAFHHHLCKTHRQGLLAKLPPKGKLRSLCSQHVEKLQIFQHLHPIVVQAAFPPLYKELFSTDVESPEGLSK
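In this cell-based reporter format, copper sulfate (700 uM final) drives Gal4–ROR gamma fusion expression from a metallothionein promoter in Drosophila Schneider cells; compounds preincubated 1 hr, reporter read after 20 hr at ambient temperature.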
Integrin act MD: activators of alpha7 integrin expression for muscular dystrophy. Potency, µM (doses to about 38.3 µM), usual class: activators. actives 0.064% (n = 350,000). alpha7betagal myoblasts, beta-gal FDG fluorescence, 48 h; note: nearly all actives have a fitted effect of over 60% in size
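alpha7betagal+/- myoblasts (passage 13, 250/well) treated 48 h at 37C with compounds at 1:260 dilution of DMSO stock. Lysed, then beta-galactosidase activity read as FDG fluorescence (ex 480/em 540) after 30 min, with pre-read for autofluorescence.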
uPA surface inh: inhibitors of cell surface uPA generation. cell surface uPA generation assay, qHTS. actives 0.31% (n = 330,000). AID 540303. Potency, µM (top dose mostly 38.3 µM), usual class: inhibitors; active = well fitted inhibition curve with a large enough effect; inconclusive = small, poorly fitted or top-dose-only effect; inactive = no such curve, though single readings can be large or run the other way; tested in mouse RAW 264.7 cells; note: nearly all actives have a fitted effect of over 55% in size
Mito fusion yeast: mitochondrial division inhibition or fusion activation; S. cerevisiae fusion-defective mutant growth rescue, CellTiterGlo 48 h; actives 0.23% (n = 320,000); Potency, µM (highest dose often 46.1 µM), usual class: activators; note: nearly all actives have a fitted effect of over 45% in size
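Temperature-sensitive fusion-defective S. cerevisiae (e.g. fzo1-1, mgm1-5) were grown with compound in YPEG medium (3% ethanol, 3% glycerol) for 48 hours at 37C. Growth rescue was measured as viability by CellTiterGlo luminescence after 10 minutes at ambient.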
BCR signal inh: inhibitors of chronic active B-cell receptor signaling | ABC-DLBCL IkBa-CBG/CBR reporter, luminescence ratio, 4 h | Potency, µM (top dose mostly 46.1 µM), actives largely listed as inhibitors | actives 0.05% (n = 340,000); active = well fitted inhibition curve with a large enough effect in the signal ratio, with a control signal flat, not every such curve was filed as active; inconclusive = small, poorly fitted or top-dose-only effect, or effect the other way, or a change in a side signal; the % refers to the signal ratio
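TMD8 ABC-DLBCL cells carrying doxycycline-inducible green luciferase fused to IkappaBalpha plus unfused red luciferase were exposed to compounds (up to 46 uM) for 4 hrs at 37C. Activity came from the overlap-corrected green/red luminescence ratio.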
A number is an active result. Unless noted, calls come from the whole dose curve; as a rule, active = well fitted curve in the direction sought with a large enough effect; inconclusive = small, poorly fitted or top-dose-only effect, or another doubt; inactive = no such curve, though single readings can be large; an effect the other way counts as inactive or inconclusive.

Screening COC(=O)CC1C(=O)NCCN1C(=S)NC(=O)C(c1ccccc1)c1ccccc1 (centres undefined) returned Gal4-VP16 FLuc 15.8µM, RORgamma inh 10µM, Integrin act MD inconclusive, uPA surface inh inactive, Mito fusion yeast inactive and BCR signal inh inactive.
Screening COc1ccc(C2=Nn3c(nnc3-c3ccccc3C)SC2)cc1 returned Gal4-VP16 FLuc inactive and RORgamma inh inactive.
`CCCOc1cc(C)c(S(=O)(=O)NCc2cccs2)cc1C` gave Integrin act MD inactive, uPA surface inh inactive and BCR signal inh inactive.
For CCc1ccccc1NC(=S)NCc1cccn1C the results were Gal4-VP16 FLuc 11µM, RORgamma inh 13µM, Integrin act MD inactive, uPA surface inh inactive, Mito fusion yeast inactive and BCR signal inh inactive.
For O=C(/C=C/c1ccccc1)c1ccc2c3c(cccc13)CC2 the results were Gal4-VP16 FLuc 15.8µM, RORgamma inh 12.6µM, Integrin act MD inactive, uPA surface inh inactive, Mito fusion yeast inactive and BCR signal inh inconclusive.
Screening N#C/C(=C\c1ccc(O)cc1)C(=O)NCC1CCCO1 (centres undefined) returned BCR signal inh inactive.
Screening NC(=S)n1[nH]c(-c2ccc([N+](=O)[O-])cc2)c(N=Nc2ccc(O)cc2)c1=O returned Gal4-VP16 FLuc inactive, RORgamma inh inactive, Integrin act MD inactive, uPA surface inh inactive, Mito fusion yeast inactive and BCR signal inh inactive.
`Cc1ccnc(Nc2nc(-c3ccc(F)cc3)cs2)c1` gave Gal4-VP16 FLuc inconclusive, RORgamma inh 11µM, Integrin act MD inactive, uPA surface inh inactive, Mito fusion yeast inactive and BCR signal inh inconclusive.
For CC[C@H](C)[C@@H](CN[C@H](CCCCNC)CNC)NCC1CCCC1 the results were Gal4-VP16 FLuc inactive, RORgamma inh inactive, Integrin act MD inactive, uPA surface inh inactive, Mito fusion yeast inactive and BCR signal inh inactive.
Screening COc1ccc(-c2cc3nc(C)cc(N)n3n2)cc1 returned Gal4-VP16 FLuc 10µM, RORgamma inh 11µM, Integrin act MD inactive, uPA surface inh inactive, Mito fusion yeast inactive and BCR signal inh inconclusive.
`CNC(=O)C1(C(F)(F)F)C/C(=C/CCO)CCCO1` (centres undefined) gave Gal4-VP16 FLuc inactive and RORgamma inh inactive.
`COc1cc(NC(=S)NC(C)(C)C)c(OC)cc1Cl` gave Gal4-VP16 FLuc inconclusive, RORgamma inh 5µM, Integrin act MD inactive, uPA surface inh inactive, Mito fusion yeast inactive and BCR signal inh inactive.
For C=CCn1c(-c2ccc(OC)c(OC)c2)n[nH]c1=S the results were Gal4-VP16 FLuc inconclusive, RORgamma inh 3.16µM, Integrin act MD inactive, uPA surface inh inactive, Mito fusion yeast inactive and BCR signal inh inactive.
For Cc1ccccc1S(=O)(=O)Cc1ccc(C(=O)NCCCN2CCCC(C)C2)o1 (centres undefined) the results were Gal4-VP16 FLuc inconclusive, RORgamma inh inactive, Integrin act MD inactive, uPA surface inh inactive, Mito fusion yeast inactive and BCR signal inh inactive.
`COCCN(CCOC)S(=O)(=O)c1ccc(C(=O)Nc2nnc(CSC)o2)cc1` gave Gal4-VP16 FLuc 13µM, RORgamma inh 5µM, Integrin act MD inactive, uPA surface inh inactive, Mito fusion yeast inactive and BCR signal inh inactive.
`Cn1cccc1C(=O)N1CCC2(CC1)CN(Cc1ccc(C#N)cc1)C2` gave Gal4-VP16 FLuc inactive and RORgamma inh inactive.
O=C1C2=C(S[C@@H]3O[C@H](CO)[C@@H](O)[C@H](O)[C@H]3O2)C(=O)c2ccccc21 was read as Gal4-VP16 FLuc inactive and RORgamma inh inactive.
`O=C(NC(=S)Nc1cccc([N+](=O)[O-])c1)C1CCCC1` gave Gal4-VP16 FLuc inconclusive, RORgamma inh 13µM, Integrin act MD inactive, uPA surface inh inactive, Mito fusion yeast inactive and BCR signal inh inconclusive.
C=C(C)COc1ccc(-c2[nH]ncc2-c2ccccc2OC)c(O)c1 was read as Gal4-VP16 FLuc 13µM, RORgamma inh 8.9µM, Integrin act MD inactive, uPA surface inh inactive, Mito fusion yeast inactive and BCR signal inh inconclusive.
